Compound activity from PubChem.
The list is not random: actives were taken first. Their share in the collection is about 1.1%.
RGS4 inhibitor: Inhibitors of Regulator of G Protein Signaling (RGS) 4: qHTS | Regulator of G-protein signaling 4 (Homo sapiens), P49798 | actives 0.039% (n = 390,000) | Potency, µM (highest dose often 114 µM), without a hit: at the top dose activity change, negative = inhibition, hits mostly inhibitors | Transcreener GDP fluorescence polarization, RGS4-accelerated GTP hydrolysis | AID 504845, 2011; also: potency is read from the fitted curve at half-maximal effect; % is scaled to controls: 0 for no effect and ±100 for the full control effect; nearly all actives have a fitted effect of over 75% in size
Target sequence (P49798 whole entry, looked up): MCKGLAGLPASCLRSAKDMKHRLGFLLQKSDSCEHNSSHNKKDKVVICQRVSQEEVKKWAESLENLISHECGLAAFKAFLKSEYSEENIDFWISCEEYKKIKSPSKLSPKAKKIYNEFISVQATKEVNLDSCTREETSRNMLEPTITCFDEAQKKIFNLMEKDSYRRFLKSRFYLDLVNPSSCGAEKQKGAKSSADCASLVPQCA
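MLSMR compounds (23 nl, pin-transferred) preincubated 10 min at room temperature with a 500nM (2x) first reagent, then RGS4 at 900nM (2x) plus Transcreener GDP mix added; fluorescence polarization (620/688 nm) read before and after 90 min at 30 °C.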
p53 reactivation: qHTS assay for re-activators of p53 using a Luc reporter; actives 0.063% (n = 320,000); H1299 p53-A138V BP100-luciferase reporter, luminescence, 24 h; AID 504706, 2011; Potency, µM (highest dose often 92.2 µM), inactives show at the highest dose activity change, positive = activation, most hits filed as activators; also: potency is read from the fitted curve at half-maximal effect; % of control where 0% means no effect; nearly all actives have a fitted effect of over 45% in size
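H1299 (p53-null), stable ts p53-A138V + BP100-Luc; 1000 cells/well, Opti-MEM/10% FBS; cpd 4 pt, 1:5; 24 h, 37 deg C, 5% CO2; detection reagent 10 min RT; luminescence.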
PTHR1 agonist: qHTS for PTHR1 Agonists: Primary Screen; Parathyroid hormone/parathyroid hormone-related peptide receptor (Homo sapiens), Q03431; HEK293 GP2 PTHR1 cells, GloSensor cAMP luminescence, 1 h; Potency, µM (highest dose often 115 µM), without a hit: at the highest dose activation, most hits filed as activators; actives 0.075% (n = 410,000); also: potency is read from the fitted curve at half-maximal effect; nearly all actives have a fitted effect of over 55% in size
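HEK-293-derived GP2 cells expressing PTHR1 and a GloSensor cAMP reporter, 3,000/well, plated overnight, given luciferin plus IBMX (each 0.5 mM as added) for 1 h at 37 °C, then compound for 1 h at 37 °C. Luminescence was read after 15 min at room temperature.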
LDHA inh: qHTS assay for inhibitors of human lactate dehydrogenase. purified LDHA, NADH/diaphorase-resazurin fluorescence; active compounds read low. activity change, % (values are at about 110 or 230 µM). actives 0.15% (n = 480,000). AID 1347041, 2019; in the data active = activity change below about -30%; inconclusive = mostly about -25% to -30%;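 also: plate controls were DMSO wells for no effect and wells without enzyme for full effect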
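Human LDH5 at 2 nM final in Tris HCl pH 7.4 with 0.06 mM NADH and 0.2 mM pyruvate, reacted 5 minutes at room temperature. Remaining NADH coupled via diaphorase/resazurin; resorufin fluorescence read at 0 and 20 minutes, normalized to enzyme-free and DMSO wells.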
BRCA1 expr act: qHTS Assay to Identify Small Molecule Activators of BRCA1 Expression; MCF7-BRCA1-FFLuc reporter, luminescence, 48 h; response scale: scaled: vehicle 0%, 10 µM genistein 100%; Potency, µM (top dose mostly 46.1 µM), inactives show top-dose activation, usual class: activators; actives 1.1% (n = 380,000); also: potency is read from the fitted curve at half-maximal effect; nearly all actives have a fitted effect of over 80% in size
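Quantitative HTS in MCF7 cells stably reporting BRCA1 expression via firefly luciferase. Compound treatment lasts 48 h at 37 °C in phenol-red free MEM. Activation is expressed relative to genistein at 10 microM and DMSO.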
* marks the source's active call; other numbers are inactive results; i = inactive; ? = inconclusive; . = no result shown; [ ] = remark or other dose. Unless noted, calls follow the shape of the dose curve; as a rule, active = well fitted curve in the direction sought with a large enough effect; inconclusive = small, poorly fitted or top-dose-only effect, or another doubt; inactive = no such curve, though single readings can be large; an effect the other way counts as inactive or inconclusive.

SMILES	RGS4 inhibitor	p53 reactivation	PTHR1 agonist	LDHA inh	BRCA1 expr act
CC(C)CC1NC(=O)N(Cc2coc(-c3ccccc3)n2)C1=O (configuration not stated)	.	.	.	-11	.
COc1ccc(CC(=O)OCC(=O)c2ccc3c(c2)OCCCO3)cc1	.	.	.	-30*	.
CCCn1cnc2cc(NCc3ccc(OC)cc3OC)ccc21	-20%	.	-76%	21	.
Cc1ccc(-c2csc(NC(=O)C3CCN(S(=O)(=O)c4cccs4)CC3)n2)cc1	-9%	-7%	-92%	-3	-56%
Cc1nnc(NC(=O)C2CCCC2)s1	2%	10%	i	-3	-4%
COC(=O)Nc1nnc(/C=C/c2ccc(OC)cc2)s1	-22%	20%	i	-6	11µM*
O=C(c1ccc2oc(CCCc3ccccc3)nc2c1)N1CCCC1	-19%	?	-4%	1	7.1µM*
CC1CCC/C(=N\NC(=O)Nc2ccccc2)C1 (configuration not stated)	-21%	25%	i	-1	59%
CC1Cc2cc(C(=O)Nc3cccc(-c4nnc5n4CCCCC5)c3)ccc2N1S(C)(=O)=O (configuration not stated)	.	.	.	7	.
COc1cc(NC(=O)c2ccc3snnc3c2)cc(OC)c1	10%	3%	i	-4	11µM*
CCOc1ccc(NC(=O)C(C#N)=C2CCC(C)CC2)cc1 (configuration not stated)	.	.	.	13	.
CCN1CCC(NC(=O)CC23CC4CC(CC(C4)C2)C3)CC1	.	.	.	1	.
CCc1ccc(C(=O)Nc2sc(C)c(C)c2C#N)cc1	.	.	.	3	.
Cc1ccc(NC(=O)CN2CCCCCC2)c(Br)c1	4%	23%	-78%	1	11µM*
CC(C)COc1ccc(C(=O)N2CCCCC2CCN2CCCCCC2)cc1 (configuration not stated)	.	.	.	0	.
OCC1O[C@H]([S-])[C@H](O)[C@@H](O)[C@@H]1O.[Au+] (some centres not stated)	0.6µM*	.	.	.	.
Cc1ccc2oc(C(=O)Nc3cccc(Cl)c3C)cc(=O)c2c1	.	.	.	1	.
CCOC(=O)c1sc(-c2ccccc2)cc1N	-9%	?	-7%[57.5 µM]	-2	13µM*
C=CCn1c(N)c(C(=O)Nc2ccc(C)cc2)sc1=S	-22%	9%	-49%	-1	1.3µM*
O=C(COC(=O)CCNS(=O)(=O)c1ccccc1)Nc1cc(Cl)ccc1Cl	.	.	.	7	.
O=C(O)COc1ccccc1-c1nc(-c2ccccc2)c(-c2ccccc2)[nH]1	14%	3%	-13%	-43*	-31%
COc1cccc(C(CNCC(O)CN2CCOCC2)c2c[nH]c3ccccc23)c1OC (configuration not stated)	.	.	.	12	.
O=C(Cn1cnc2c(oc3ccccc32)c1=O)c1ccccc1	10%	?	-19%	-6	7.1µM*
CCOc1ccc(N=C(/C(C(=O)C(=O)N2CCOCC2)=C(/O)c2ccccc2)c2ccccc2)cc1	1%	10%	-3%	-1	11µM*
O=C(c1cc(COc2ccccc2)on1)N1CCCC(OCc2cccnc2)C1 (configuration not stated)	19%	2%	i	-2	47%
SMILES	RGS4 inhibitor	p53 reactivation	PTHR1 agonist	LDHA inh	BRCA1 expr act
Cc1ccc(C(=O)Nc2ccc(Cl)cc2C)c(Cl)c1	11%	4%	-31%	-11	3.2µM*
CCc1ccc(OCC(=O)Nc2cc3c(cc2S(=O)(=O)c2ccc(C)cc2)n(C)c(=O)n3C)cc1	.	.	.	4	.
CCOC(=O)c1oc2cc(C)cc(C)c2c1C	-18%	-1%	0%	1	-9%
CCOc1cccc(/C=C2/Cc3c(O)cccc3C2=O)c1	.	.	.	-1	.
Cc1noc(C)c1C(=O)Nc1nc2ccccc2s1	-10%	?	-19%	-4	6.3µM*
COC(=O)c1cc(-c2ccc(F)cc2)nc2onc(-c3ccccc3)c12	.	.	.	15	.
Cc1ccn2c(Nc3ccc4c(c3)OCO4)c(-c3ccccn3)nc2c1	11%	20µM*	-8%	14	-86%
CC(=O)N1N=C(c2ccc(C)cc2)OC1c1ccc(Br)cc1 (configuration not stated)	-51%	4%	-30%	1	13µM*
CC(=O)N(c1ccc(N(C(C)=O)S(=O)(=O)c2cccs2)cc1)S(=O)(=O)c1cccs1	3%	-18%	-4%	-88*	-8%
Cc1ncc(-c2ccc(S(=O)(=O)Nc3ccc(C)c(C)c3)cc2)o1	.	.	.	18	.
COc1ccc(OC)c(Nc2ccc(Nc3cc(OC)ccc3OC)nn2)c1	-9%	-7%	i	11	-17%
CC(C)C[C@@H](N)C(=O)O	38µM*	.	.	.	.
COc1cccc2cc(-c3cn4cccc(C)c4n3)c(=O)oc12	24%	.	i	4	?
Cc1ccc(NC(=O)CCC(=O)c2cccs2)cc1F	5%	25%	-6%	-14	13µM*
COc1ccc(-c2ccc(C#N)c(SCC(=O)NCCc3ccc(OC)c(OC)c3)n2)cc1	.	.	.	11	.
CC(=O)N1N=C(c2ccc(C)cc2)CC1c1ccc2c(c1)OCO2 (configuration not stated)	7%	17%	-22%	-4	4.5µM*
CC(=O)N1N=C(c2ccc(C)cc2)CC1c1ccco1 (configuration not stated)	-12%	0%	-9%	0	13µM*
COc1cccc2cc(CC(=O)c3ccc(C)cc3C)c(=O)oc12	-3%	14%	-21%	-1	11µM*
c1ccc(-c2noc(-c3ccco3)n2)nc1	-18%[11.4 µM]	22µM*	-8%[57.5 µM]	-6	6%
Cc1cc(/C=C(\C#N)C(=O)Nc2ccccc2)c(C)n1-c1ccc(F)cc1	26%	.	20%	0	15%
Cc1ccc(NC(=O)CSCC(=O)NCc2ccco2)cc1	-4%	3%	-4%	-1	1%
COc1ccc(NC(=O)/C=C/c2ccco2)cn1	-27%	4%	-5%	-5	0%
Cc1ccc(SCn2nnc3ccccc3c2=O)c(C)c1	-18%	3%	-18%	0	13µM*
CCCOc1ccc(-c2csc(N)n2)cc1[N+](=O)[O-]	7%	?	-2%	-1	7.9µM*
Cc1ccc(NC(=O)c2ccc3nsnc3c2)c(Cl)c1	0%	?	i	-2	1µM*
CCOc1cc(/C=N/N=C2/NC(=O)C(CC(=O)O)S2)ccc1OCc1ccc(Cl)cc1Cl (configuration not stated)	?	-1%	i	-9	-22%
